Sensor-assay potency score (higher = more potent) data for 40 sequences are collected here from the OligoGym collection.
Also: reference of the scale not given here.

In one assay the target is DCX. The assay can be described thus: pooled miR-30 sensor sort-seq; sequence = guide strand. The conditions noted are these: shRNA.
For TTTCTGGCTATAACTATTCTAA, the sensor-assay potency score (higher = more potent) was -0.801. The same measure, in the same setting: in the case of TAGAGTTTTTTGACAACCCCGG it was -0.351. TTTCATTTAAATCAACTCCGAT: the sensor-assay potency score (higher = more potent) is -0.0704. Sequence TAAATTAACACCTACAATCTGG came in with a sensor-assay potency score (higher = more potent) of -0.105.

For the sequence TTCGGTAGAAGCTACAGTGGGC, the sensor-assay potency score (higher = more potent) was 0.324. Regarding TACAACTGTAAGACAACTGGGA, the sensor-assay potency score (higher = more potent) came out at 0.406. As to TTGTATACAAGTCATAAGGGAT, the sensor-assay potency score (higher = more potent) is -0.914. Sequence ATTCTTGGTGTACTCCACCTTT returned a sensor-assay potency score (higher = more potent) of -0.629. Sequence TTTATTTCCATAGCAAACTGGA came in with a sensor-assay potency score (higher = more potent) of -0.272. TAACATAGAATATAAACTGAGA showed a sensor-assay potency score (higher = more potent) of -0.639. Take TTAACACCTACAATCTGGCTTC: the sensor-assay potency score (higher = more potent) came to 0.157. Consider TCTATCTTAAAACAGCTGCAGG, for which the sensor-assay potency score (higher = more potent) was -0.806. The same measure, in the same setting: in the case of TTGGGATTGACATTCTTGGTGT it was 0.0923; in that of TCAATTATTAGTATTTAGCTGA, 0.00518.

As for TACAAGGTGACTTCTGTTGTGC, the sensor-assay potency score (higher = more potent) is 0.124. For the sequence TTGAATGCTGCGAATCTTCAGC, the sensor-assay potency score (higher = more potent) is -0.1.

Take TCTAGTAGTACATATACCGCAA: the sensor-assay potency score (higher = more potent) is 0.223. As for TATTCATCTTGTTTTCTCCTGG, the sensor-assay potency score (higher = more potent) is 0.366.

The target in the next assay is DDAH1. The assay is described as above. Conditions: shRNA.
Take TTAGATATATACAGTTTGCTGC: the sensor-assay potency score (higher = more potent) is -0.536.

TTGCATGATCTTAAGGGCCTTC displayed a sensor-assay potency score (higher = more potent) of -0.108.

Consider TTTCATCTCTACTATATTGAGC, for which the sensor-assay potency score (higher = more potent) was -0.645. The sequence TTCATCTTTCATCTCTACTATA had a sensor-assay potency score (higher = more potent) of -1.1.

Turning to ATCTCTACTATATTGAGCTGAA, the sensor-assay potency score (higher = more potent) is -0.824. TAAACCTTTGCACTTTCTGGAT yielded a sensor-assay potency score (higher = more potent) of -0.647. In turn, TAAAGTTGCATTTTCATCTTTC registered a sensor-assay potency score (higher = more potent) of 0.237. On the same count and under the same terms, then TACAGTTTGCTGCTATGTCATC, with -1.54; and TTTCTGGATACTCTTCCGGGGT, with -1.06. Still for that read-out and setting: in the case of TTAATTAAAACTGAGCAGCAGG it was -0.0699. Same read-out and setting: in the case of TAAAACATCTCCGCCATCTAAA it was -0.943; in that of TACTATATTGAGCTGAAGTTTT, -1.16.

The target in a further assay is DDB2. The description is as above. Conditions: shRNA.
As for TCAAATAACTGCTTGATCCCTC, the sensor-assay potency score (higher = more potent) worked out at 0.323. For the sequence AACTTTTGAAATTAGGATCTGG, the sensor-assay potency score (higher = more potent) was 0.321. For the sequence TAAACTCGGATCTCGCTCTTCT, the sensor-assay potency score (higher = more potent) turned out to be 0.0905. As to AACTCGGATCTCGCTCTTCTGG, the sensor-assay potency score (higher = more potent) was -1.5. Still for that read-out and setting: then TGAGTTTCCATCGAACACGTCG, with 0.1; and TACAACTTTTGAAATTAGGATC, with -0.816; and TCGAACACGTCGATCGTCCTCA, with -0.285. Still for that read-out and setting: then TTGATGGTGTCTGAGCTGGCAA, with -1.17. In turn, TCTCCTGTGACCACCATTCGGC came in with a sensor-assay potency score (higher = more potent) of -0.886.

Turning to TACAATCTCGGAGGTCTTCTGG, the sensor-assay potency score (higher = more potent) is -0.449.
